A selection: hits, their analogues and other compounds. The true share with any hit is near 6.9%.
ASM inhibitor = inhibitors of human secretory acid sphingomyelinase | AID 504937 | 340,000 tested, 0.006% active | Potency, µM (series often up to 57.5 µM), for the others: top-dose activity change, negative = inhibition, usual class: inhibitors | placental ASM, HMU-PC fluorogenic substrate, 60 min; further: potency means the concentration at half of the fitted maximal effect
Target sequence (P17405 47-631 limits assumed): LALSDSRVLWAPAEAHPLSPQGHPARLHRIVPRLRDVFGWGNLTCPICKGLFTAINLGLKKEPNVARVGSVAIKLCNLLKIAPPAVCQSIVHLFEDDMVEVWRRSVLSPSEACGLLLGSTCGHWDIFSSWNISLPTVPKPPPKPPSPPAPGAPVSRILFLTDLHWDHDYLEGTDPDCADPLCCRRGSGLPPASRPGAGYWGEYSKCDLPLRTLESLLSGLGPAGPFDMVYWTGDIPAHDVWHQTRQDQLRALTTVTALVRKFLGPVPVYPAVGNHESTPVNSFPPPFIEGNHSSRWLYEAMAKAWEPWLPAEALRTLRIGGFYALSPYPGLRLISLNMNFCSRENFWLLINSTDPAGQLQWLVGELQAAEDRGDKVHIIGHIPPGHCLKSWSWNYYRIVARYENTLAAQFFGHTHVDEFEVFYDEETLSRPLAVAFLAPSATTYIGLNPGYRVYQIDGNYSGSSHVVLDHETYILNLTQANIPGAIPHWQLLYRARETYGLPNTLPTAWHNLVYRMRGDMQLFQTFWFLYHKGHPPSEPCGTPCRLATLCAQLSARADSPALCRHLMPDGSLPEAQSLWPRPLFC
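Human placenta-derived ASM preincubated with compound 10 min at room temperature, then reacted with 9 uM (final) fluorogenic HMU-PC substrate for 60 min at 37 C. Stop solution raises pH to 10; fluorescence read at Ex 386/Em 447 nm.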
KB-3-1 cytotox = KB-3-1 parental cell cytotoxicity. KB-3-1 viability, CellTiter-Glo ATP luminescence, 72 h. 400,000 tested, 1.4% active. Potency, µM (doses to about 46.1 µM), hits mostly cytotoxic; further: potency means the concentration at half of the fitted maximal effect; on the % scale 0 is the no-effect control and ±100 the full control effect; nearly all actives have a fitted effect of over 60% in size
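Cytotoxicity in the drug-sensitive parental line KB-3-1 was scored as loss of CellTiter-Glo luminescence following 72 h incubation with compound. Values come from curve fitting of normalized concentration-response data.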
Giardia kill = Giardia lamblia killing. AID 540267. activity change, % at 7.66 µM, hits read low. 340,000 tested, 0.15% active. Giardia lamblia trophozoite viability; in the data active means activity change below about -80%; inconclusive means between about -30% and that limit;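 further: parasites exposed to compound for two days anaerobically before the ATP read; on the % scale 0 is the no-effect control and ±100 the full control effect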
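Giardia trophozoites, 100 cells per well, were exposed to compounds for 48 hrs at 37 deg C under anaerobic conditions; viability was then read as ATP content by bioluminescence after 15-30 min at room temperature.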
KB-V1 cytotox = kills drug-selected multidrug resistant KB-V1 cells | KB-V1 MDR cells viability, CellTiter-Glo, 72 h | 400,000 tested, 3.4% active | AID 1347076 | Potency, µM (titrated, usually from 46.1 µM), actives largely listed as cytotoxic; further: potency means the concentration at half of the fitted maximal effect; on the % scale 0 is the no-effect control and ±100 the full control effect; nearly all actives have a fitted effect of over 60% in size
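In this primary screen, KB-V1 cells overexpressing P-gp are incubated with library compounds (lowest to highest concentration) for 72 h at 37 degrees C before a luminescent ATP viability read.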
MCF10A rerep = DNA re-replication induction in MCF 10a cells; MCF 10A DNA re-replication, Hoechst nuclear intensity, 48 h; Potency, µM (highest dose often 46.1 µM), for inactives: at the top dose activity, positive = re-replication, most hits filed as activators; 350,000 tested, 2.9% active; AID 624296; further: potency means the concentration at half of the fitted maximal effect; % of control where 0% means no effect; nearly all actives have a fitted effect of over 50% in size
SW480 rereplic = DNA re-replication induction in SW480 cells; SW480 DNA re-replication, Hoechst DNA content imaging, 48 h; Potency, µM (top dose mostly 46.1 µM), for inactives: at the highest dose re-replication activation, most hits filed as activators; 340,000 tested, 1.8% active; further: potency means the concentration at half of the fitted maximal effect; % of control where 0% means no effect; nearly all actives have a fitted effect of over 55% in size
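DNA re-replication was detected as more nuclei of elevated Hoechst intensity after 48 hr exposure to compound (23 nL pinned per well of 250 cells).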
* hit, by the source's call. Unless noted, the call rests on the fitted dose curve; in most records, active means well fitted curve in the direction sought with a large enough effect; inconclusive means small, poorly fitted or top-dose-only effect, or another doubt; inactive means no such curve, though single readings can be large; an effect the other way counts as inactive or inconclusive.

`CCOC(=O)C1C(=O)OC(C)(C)C1C(C)C(=O)c1ccc(C)cc1` (centres undefined) gave ASM inhibitor -2.2%, KB-3-1 cytotox inactive, Giardia kill 3.3, KB-V1 cytotox 14.6µM*, MCF10A rerep 2.6% and SW480 rereplic -5.3%.
Cc1ccccc1OC(=O)CSc1nnc(-c2cccs2)o1 was read as KB-3-1 cytotox inactive and KB-V1 cytotox inconclusive.
`O=C1CCSC2(C(=O)N(Cc3ccc(F)cc3)c3ccccc32)N1c1ccccc1` (centres undefined) gave KB-3-1 cytotox inactive and KB-V1 cytotox inactive.
Screening CCOC(=O)C1=C[C@@H](C(C)C)N(S(=O)(=O)c2ccc([N+](=O)[O-])cc2)[C@H]1c1ccccc1 returned KB-3-1 cytotox 11.6µM* and KB-V1 cytotox inconclusive.
For Cc1ccc(C)c(CN2C(=O)c3ccccc3Sc3ccc(C(=O)NCc4ccc5c(c4)OCO5)cc32)c1 the results were Giardia kill 5.9.
COc1ccc2c(CNCCc3cccs3)c(C(=O)O)n(Cc3ccccc3)c2c1 was read as KB-3-1 cytotox inactive and KB-V1 cytotox inactive.
Screening CCC(C)C(=O)Nc1nc(C)c(-c2csc(Nc3cc(Cl)ccc3OC)n2)s1 (centres undefined) returned ASM inhibitor -1.6%, KB-3-1 cytotox inactive, Giardia kill -10.7, KB-V1 cytotox inconclusive, MCF10A rerep -9.3% and SW480 rereplic 7.3%.
CCN(CC(=O)NCc1ccc(Cl)cc1)C(=O)COc1cccc(Cl)c1 was read as ASM inhibitor -3.5%, KB-3-1 cytotox inactive, Giardia kill -27.6, KB-V1 cytotox inactive, MCF10A rerep inconclusive and SW480 rereplic inconclusive.
`CC(=O)N/C(=C/c1ccccc1)c1sc2ccccc2[n+]1CCCCI` gave KB-3-1 cytotox inactive and KB-V1 cytotox inactive.
`CCN(CC)S(=O)(=O)c1cc(NC(=O)Cn2cnc3ccccc3c2=O)ccc1C` gave ASM inhibitor 0.8%, KB-3-1 cytotox inactive, Giardia kill -18.0, KB-V1 cytotox inactive, MCF10A rerep 8.6% and SW480 rereplic 14.7%.
For CCCCC1Cc2[nH]c(=S)[nH]c(=O)c2C(C(C)C)O1 (centres undefined) the results were KB-3-1 cytotox inactive and KB-V1 cytotox inconclusive.
Screening COc1ccc(NC(=O)c2oc3ccc(S(=O)(=O)N4CCCCC4)cc3c2C)cc1 returned KB-3-1 cytotox inactive and KB-V1 cytotox 6.51µM*.
Screening COc1cccc(CNC(=O)Cn2nc(C)c3sc4ccccc4c3c2=O)c1OC returned KB-3-1 cytotox inactive and KB-V1 cytotox inactive.
`CC(NC(=O)c1ccc2c(c1)OCCO2)c1ccc(S(N)(=O)=O)cc1` (centres undefined) gave ASM inhibitor 2.6%, KB-3-1 cytotox inactive, Giardia kill 3.5, KB-V1 cytotox inactive, MCF10A rerep 1.7% and SW480 rereplic 17.6%.
Screening Cc1ccc2c(=O)cc(C(=O)Nc3ccc(S(=O)(=O)Nc4nc(C)cc(C)n4)cc3)oc2c1 returned KB-3-1 cytotox inactive and KB-V1 cytotox inactive.
Screening COc1ccc(CN(C)CC(O)COC(c2ccc(OC)cc2)c2ccc(OC)cc2)cc1 (centres undefined) returned ASM inhibitor -4.9%, KB-3-1 cytotox inactive, Giardia kill -21.3, KB-V1 cytotox inconclusive, MCF10A rerep inconclusive and SW480 rereplic inconclusive.
`O=C(Nc1ccc(O)cc1)c1cc2n(n1)C(C(F)(F)F)CC(c1ccco1)N2` (centres undefined) gave ASM inhibitor 1.1%, KB-3-1 cytotox 10.3µM*, Giardia kill -14.0, KB-V1 cytotox inconclusive, MCF10A rerep inconclusive and SW480 rereplic inconclusive.
CC(=O)N1N=C(c2ccccc2)CC1c1cn(C)c2ccccc12 (centres undefined) was read as ASM inhibitor 17.0%, KB-3-1 cytotox inactive, Giardia kill -8.6, KB-V1 cytotox 23.1µM*, MCF10A rerep 17.4% and SW480 rereplic 19.8%.
For COc1ccc(-c2csc3nc(-c4ccc(Cl)cc4)oc(=O)c23)cc1 the results were KB-3-1 cytotox inactive and KB-V1 cytotox inconclusive.
Screening CN(C)c1cc[n+](CC(=O)Nc2ccc(OC(F)F)cc2)cc1 returned ASM inhibitor 5.8%, KB-3-1 cytotox 4.11µM*, Giardia kill -13.2, KB-V1 cytotox inactive, MCF10A rerep -8.2% and SW480 rereplic -8.8%.
For Cc1cccc(NS(=O)(=O)c2ccc(C(=O)N3CCN(c4ccccc4O)CC3)cc2)c1C the results were ASM inhibitor -8.1%, KB-3-1 cytotox inconclusive, Giardia kill 15.9, KB-V1 cytotox inconclusive, MCF10A rerep 23.1µM* and SW480 rereplic 1.3%.
For CCn1ncc(C2=NOC(C(=O)NCc3ccccc3)C2)c1C (centres undefined) the results were ASM inhibitor 2.3%, KB-3-1 cytotox 1.64µM*, Giardia kill 1.8, KB-V1 cytotox inconclusive, MCF10A rerep 4.61µM* and SW480 rereplic 3.66µM*.
Cc1c(Cl)c(C(=O)NC2C3CC4CC(C3)CC2C4)nn1C (centres undefined) was read as ASM inhibitor 0.5%, KB-3-1 cytotox inactive, Giardia kill -13.3, KB-V1 cytotox 14.6µM*, MCF10A rerep 12.7% and SW480 rereplic -2.3%.
CCOC(=O)c1[nH]c2cc(OC)c(OC)cc2c1NC(=O)CN(C)C1CCCCC1 was read as ASM inhibitor 0.4%, KB-3-1 cytotox inconclusive, Giardia kill 0.8, KB-V1 cytotox 7.31µM*, MCF10A rerep 9.8% and SW480 rereplic -0.4%.
For C=CCn1c(Cc2cccs2)nnc1SCC(=O)Nc1ccc(OC)c(OC)c1 the results were ASM inhibitor 1.6%, KB-3-1 cytotox inactive, Giardia kill -3.2, KB-V1 cytotox 23.1µM*, MCF10A rerep 0.0% and SW480 rereplic -6.3%.
Screening COc1ccc2sc(-c3ccc(N(C)C)cc3)c(C#Cc3cncn3C)c2c1 returned ASM inhibitor inactive, KB-3-1 cytotox 10.3µM*, Giardia kill -11.2, KB-V1 cytotox inconclusive, MCF10A rerep inconclusive and SW480 rereplic 1.3µM*.

Compound activity deposited in PubChem BioAssay by National Center for Advancing Translational Sciences (NCATS).
